# HIF-2a block: inhibitors of HIF-2a. 786-0 RCC cells HIF-2a reporter, luciferase luminescence, overnight. inhibition, % at 18.8 µM. actives 0.72% (n = 360,000). AID 624352;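 active means inhibition of the luminescence signal of 40% or more relative to plate controls, in a single-dose primary screen at 18.75 µM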
# TROY NFkB inh: blocks TROY-dependent signaling in reporter cells. Q293 LMP1-TROYcd NF-kB luciferase reporter, 4 h. inhibition, % at 10 µM. actives 0.98% (n = 360,000). AID 1347056;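 active means compounds whose plate-normalised and pattern-corrected inhibition of the luciferase reporter signal at the single screening dose is 50% or more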
# KKLEB cytotox: counter-screen for CF NF-kB inhibitors: cytotoxicity. actives 0.36% (n = 360,000). KKLEB CF airway cells viability, ATPlite luminescence, overnight; hits give low values; cells stimulated with P. aeruginosa culture filtrate. AID 602141. activity change (cytotoxicity), % at 5 µM;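 active means corrected activity change at or below -50% at 5 µM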
# Peg3 prom inh: inhibitors of Peg3 promoter; inhibition, % at 20 µM; AID 588405; HeLa PEG-Prom luciferase reporter, luminescence, overnight; actives 1.7% (n = 360,000);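 active means inhibition of at least 50% at 20 µM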
# CF NFkB block: blocks PAF-induced NF-kB reporter in cystic fibrosis cells. KKLEB NF-kB-GFP reporter, GFP fluorescence overnight. inhibition, % at 5 µM. actives 0.86% (n = 360,000);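 active means at least 50% inhibition at 5 µM, scaled per plate between neutral and stimulator controls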;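 further: PAF is a Pseudomonas aeruginosa culture filtrate used as stimulus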
# TWEAK Fn14 block: TWEAK-Fn14 signaling inhibition; TWEAK-stimulated Fn14 reporter cells, luciferase luminescence, 8 h; inhibition, % at 10 µM; actives 2% (n = 360,000); AID 1159606; in the data active means inhibition above about 50%
# Hits are given with their value; n = inactive; x = not tested or not shown. Hits are enriched below; roughly 4% of the tested compounds scored in any of these assays.
SMILES,HIF-2a block,TROY NFkB inh,KKLEB cytotox,Peg3 prom inh,CF NFkB block,TWEAK Fn14 block
CC(=O)OC1CCC2(C)C(=CC(=O)C3C2CCC2(C)C(OC(C)=O)CCC32)C1 (stereo not given),n,n,n,n,n,n
O=c1[nH]c2ccccc2n1C1CCN(C(c2cccs2)c2nnnn2Cc2ccccc2)CC1 (stereo not given),n,n,-79,78,86,n
CCN1C(=O)/C(=C/c2ccc(N(CC)CC)cc2OC)C(=O)NC1=S,n,n,n,90.0,n,67.3
O=C1NC(=O)C(=Cc2cccc(OCCOc3ccccc3)c2)C(=O)N1,n,n,n,n,n,n
COc1ccc([C@@H](O)[C@@H](N)c2ccccc2)cc1,n,n,n,n,n,n
CC1CC(C)OP(=O)(OCCC#N)O1 (stereo not given),n,n,n,n,n,n
C[n+]1c(-c2ccccc2)c2cc(N)ccc2c2ccc(N)cc21,n,n,n,74,n,n
Oc1ccc(O)c2c1C1(Cl)C(Cl)=C(Cl)C2(Cl)C1(Cl)Cl,n,52,n,61,n,n
COCCN1C(=O)/C(=C/c2c(OC)cc(OC)cc2OC)C(=O)N(c2ccccc2)C1=O,n,n,n,n,n,70
COc1cc2cc(C(=O)N3CC(COS(C)(=O)=O)c4ccc(O)cc43)[nH]c2c(OC)c1OC (stereo not given),83,72,-96,99,88,108
Cc1ccc(OCCOc2cccc(C=C3C(=O)NC(=O)NC3=O)c2)c(C)c1,55,n,n,n,n,89
CCn1c(O)c(C=NCCN2CCOCC2)c(=O)n(CC)c1=S,n,n,n,n,53.7,n
Cc1cc(C)n2nc(C)[n+](C)c2n1,n,n,n,n,n,n
CC(=O)OC1CC(OC2C(O)CC(OC3C(O)CC(OC4CCC5(C)C(CCC6C5CCC5(C)C(C7=CC(=O)OC7)C(O)CC65O)C4)OC3C)OC2C)OC(C)C1OC1OC(CO)C(O)C(O)C1O (stereo not given),69,n,-53,108,91,83
COC(=O)C1=C(c2cccc(OC)c2OC)C[C@@H]2CC[C@H]1N2C(=O)NCc1ccc(F)cc1,n,n,n,n,n,n
COC(=O)C12CCc3c(ccc4cc(OC)ccc34)C1=CC(=O)C2 (stereo not given),n,n,n,n,n,n
CC1=Nc2ccccc2/C1=C/c1c(O)[nH]c(=O)[nH]c1=O,n,n,n,n,n,n
CC(C)(C)c1cc(C=C(C#N)C#N)cc(C(C)(C)C)c1O,n,57,n,56,n,73
CN1CCN(c2ccc(N)c(N3CCN(C)CC3)c2)CC1,n,n,n,n,n,n
CCOC(=O)[C@]12Cc3cc(C)ccc3[C@H]1N(C)C(=O)c1ccccc12,n,n,x,x,x,n
CCN1/C(=C\C=C\C2=[N+](CC)c3ccccc3C2(C)C)C(C)(C)c2ccccc21,73.7,65.4,n,96.5,n,100.0
C=CCn1c(O)c(C(C)=NCC2CCCO2)c(=O)[nH]c1=O (stereo not given),n,n,n,n,n,n
OCC1OC(n2cnc3cc(Cl)c(Cl)cc32)C(O)C1O (stereo not given),n,54,n,n,n,n
CCN1C[C@]2(COC)CC[C@H](O)[C@@]34C5C[C@H]6[C@H](O)C5[C@](O)(C[C@H]6OC)[C@@H]([C@H](OC)C23)[C@@H]14 (stereo not given in full),n,n,n,n,n,n
O=[N+]([O-])c1ccc(O)c([N+](=O)[O-])c1,n,n,n,n,n,n
SMILES,HIF-2a block,TROY NFkB inh,KKLEB cytotox,Peg3 prom inh,CF NFkB block,TWEAK Fn14 block
CC(C)OCCCNC(=O)c1c(N)n(Cc2cccs2)c2nc3ccccc3nc12,n,n,n,n,n,n
O=c1[nH]c(=S)n(-c2ccccc2Cl)c(O)c1C=NCCN1CCNCC1,n,n,n,n,n,n
Cc1cccc(C)c1-n1nnnc1C(C1CC1)N1CCC(n2c(=O)[nH]c3ccccc32)CC1 (stereo not given),n,n,n,51,n,n
CC1=C2C(=O)C3C(CC=C4CC(O)CCC43C)C2CCC12OC1CC(C)CNC1C2C (stereo not given),n,n,n,n,n,97
CCn1c(O)c(C=Nc2ccc(S(N)(=O)=O)cc2)c(=O)n(CC)c1=S,n,n,n,n,n,n
COc1ccc(-n2c(Cc3ccccc3)nc3ccccc3c2=O)cc1,n,n,n,n,n,n

# Screening data deposited in PubChem BioAssay by Sanford-Burnham Center for Chemical Genomics.
